Measurements taken from PubChem BioAssay AID1159580 (chemical genetic matrix, 2015).
Screen size: about 5,500 compounds; about 2,000 (36%) were called active. Roughly 18% stayed inconclusive and do not appear here. No stated cut-off is given here; in the data, active means normalized growth mostly below about 0.91 (no sharp cut-off); inconclusive means no clear call, values can overlap the other calls; inactive means mostly above about 0.92. The list shows a part of the results.

Experiment: chemical genetic growth profiling, strain panel (AID 1159580);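 further: tested at 20 µM; growth read once vehicle control cultures reached saturation at 30 °C; 1 = growth at the plate median or of vehicle wells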
Conditions: growth OD

Measured: normalized growth

C1CCN(CCC2CCCCN2)CC1 (stereo not drawn)
inactive: S. cerevisiae deletion strains, locus YAL013W, strain DEP1, stronger effect = lower value 0.999 | S. cerevisiae deletion strains, locus YBR229C, strain ROT2, stronger effect = lower value 1.01 | S. cerevisiae deletion strains, locus YDL101C, strain DUN1, stronger effect = lower value 0.995 | S. cerevisiae deletion strains, locus YDL134C, strain PPH21, stronger effect = lower value 1 | S. cerevisiae deletion strains, locus YDR150W, strain NUM1, stronger effect = lower value 0.936 | S. cerevisiae deletion strains, locus YEL061C, strain CIN8, stronger effect = lower value 1.02 | S. cerevisiae deletion strains, locus YGR078C, strain PAC10, stronger effect = lower value 1 | S. cerevisiae deletion strains, locus YHR030C, strain SLT2, stronger effect = lower value 1.08 | S. cerevisiae deletion strains, locus YHR087W, strain rtc3, stronger effect = lower value 1 | S. cerevisiae deletion strains, locus YJR043C, strain POL32, stronger effect = lower value 1 | S. cerevisiae deletion strains, locus YJR075W, strain HOC1, stronger effect = lower value 0.998 | S. cerevisiae deletion strains, locus YKL190W, strain CNB1, stronger effect = lower value 0.998 | S. cerevisiae deletion strains, locus YLR039C, strain RIC1, stronger effect = lower value 1.01 | S. cerevisiae deletion strains, locus YLR058C, strain SHM2 (second series), stronger effect = lower value 1.01 | S. cerevisiae deletion strains, locus YLR085C, strain ARP6, stronger effect = lower value 1.01 | S. cerevisiae deletion strains, locus YLR262C, strain YPT6, stronger effect = lower value 1 | S. cerevisiae deletion strains, locus YML094W, strain GIM5, stronger effect = lower value 1.01 | S. cerevisiae deletion strains, locus YMR219W, strain ESC1, stronger effect = lower value 1 | S. cerevisiae deletion strains, locus YMR263W, strain SAP30, stronger effect = lower value 1.01 | S. cerevisiae deletion strains, locus YNL153C, strain GIM3, stronger effect = lower value 1 | S. cerevisiae deletion strains, locus YNL298W, strain CLA4 (second series), stronger effect = lower value 0.981 | S. cerevisiae deletion strains, locus YNL322C, strain KRE1, stronger effect = lower value 0.995 | S. cerevisiae deletion strains, locus YNR030W, strain Alg12, stronger effect = lower value 0.996 | S. cerevisiae deletion strains, locus YOL006C, strain TOP1, stronger effect = lower value 0.964 | S. cerevisiae deletion strains, locus YPL055C, strain LGE1, stronger effect = lower value 0.967 | S. cerevisiae deletion strains, locus YPL241C, strain CIN2, stronger effect = lower value 0.993 | S. cerevisiae deletion strains, locus YPR135W, strain CTF4, stronger effect = lower value 1.08 | S. cerevisiae strains, strain wild type, stronger effect = lower value 0.996
